The text below walks through data of PubChem BioAssay AID1259422 (The Scripps Research Institute Molecular Screening Center, 2018).

The campaign covered roughly 640,000 compounds. About 9,300 (1.5%) were called active. Rule as the data show it: active = inhibition above about 32%; inactive = the rest. For the sample, actives were picked, then their nearest neighbours and some compounds at random.

This experiment is described as follows: TEAD-YAP interaction inhibition, primary screen, TEAD-YAP interaction inhibitor project, luminescence, HEK-TIYL cells (AID 1259422).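 Also: 0% = median of test compound wells and 100% = reference inhibitor wells.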 Conditions: TEAD-Gal4/YAP UAS-luciferase luminescence, at 9.12 µM, stronger effect = higher value.
Regarding `CCOc1ccc(CN2CCN(Cc3cc(OC)ccc3O)CC2)cc1`, the inhibition is 3.2% (inactive).
Regarding `O=C(c1cc(COc2ccc3ncccc3c2)on1)N1C[C@@H]2CCC[C@H]1C2`, the inhibition was 32.6% (active).
The figure for `CC(=O)Nc1ccc(Nc2ncnc3nc(-c4c(C)noc4C)[nH]c23)cc1` is -7.16% (inactive).
Consider `O=C(c1ccccc1Cl)N1CCCCC1`, for which the inhibition was 2.65% (inactive).
Take `COc1cc(C2CC(=O)Nc3cc4c(cc32)OCO4)ccc1O` (stereo not given): the inhibition is -0.17% (inactive).
Regarding `COc1ccc(N2C(=O)CC(NNC(=O)c3ccccc3O)C2=O)cc1` (stereo not given), the inhibition was 8.23% (inactive).
Consider `COc1ccc(C2(C)SC(NC(C)=O)=NN2C(C)=O)cc1` (stereo not given), for which the inhibition is 17.7% (inactive).
For `Cc1ccc(CC(=O)Nc2ccc(Cl)c([N+](=O)[O-])c2)cc1`, the inhibition was -2.28% (inactive).
As for `COc1ccc(S(=O)(=O)Oc2ccc(C=O)cc2)cc1`, the inhibition is 12.9% (inactive).
The figure for `COC(=O)c1c(NC(=O)C(C)N2C(=O)c3ccccc3C2=O)sc2c1CCCC2` (stereo not given) is -8.49% (inactive); for `COc1ccc2c(c1OC)C(=O)N(c1ccc(O)cc1)C2` it is 67.1% (active).
Take `CC(=O)c1cccc(N2CC(O)=C(c3nc4ccccc4[nH]3)C2=N)c1`: the inhibition was -5.18% (inactive).
Take `CC(C)C[C@@H]1NC(=O)[C@@H]2C[C@H](NC(=O)Nc3ccccc3)CN2C1=O`: the inhibition was 3.71% (inactive).
Consider `CCc1ccc2oc(-c3ccc(N)cc3)nc2c1`, for which the inhibition was 79.6% (active).
Turning to `O=C(Nc1ccc(N2CCOCC2)cc1)c1csc(Nc2ccc(-n3ccnc3)cc2)n1`, the inhibition is 17.6% (inactive).
`Cn1c(Nc2nc(NCCN3CCOCC3)c3ncn(-c4ccccc4)c3n2)nc2ccccc21`: the inhibition was 25.9% (inactive).
As to `CCOC(=O)N1CCN(C(=O)CN2N=C(c3ccc(OC)cc3)CCC2=O)CC1`, the inhibition is -0.51% (inactive).
With `CCOC(=O)CSC1=C(C#N)C(c2sccc2C)CC(=O)N1` (stereo not given), the inhibition is 56.8% (active).
As for `Cc1cc(N2CCCC2)nc2ccc(NC(=S)NCC3CCCO3)cc12` (stereo not given), the inhibition was -6.91% (inactive).
The figure for `COCCNC(=O)/C=C/c1ccc(Br)cc1` is -24.8% (inactive).
On to `Fc1cnc(Nc2ccc(N3CCNCC3)cc2)cc1-n1cnc(Nc2ccccc2)n1`, for which the inhibition is 64.6% (active).
With `CCCOc1ccc2cc(-c3csc(N)n3)c(=O)oc2c1`, the inhibition is 59.4% (active).
With `Cc1csc(C(C#N)C(=O)COC(=O)c2sc3cc(F)ccc3c2Cl)n1` (stereo not given) the figure was -0.66% (inactive); with `CCOc1ccc(NC(=O)c2ccc(C#N)cc2F)cc1`, -9.3% (inactive).
The figure for `Cc1ccc(Oc2ccc(NC(=O)c3ccc(Br)c([N+](=O)[O-])c3)cc2)cc1` is 20.9% (inactive); for `COc1ccccc1-c1cc2nc(C)c(CCC(=O)O)c(C)n2n1` it is 48.5% (active).
As to `CC1CN(CC(=O)NCc2cc(-c3ccccc3)on2)Cc2ccccc2O1` (stereo not given), the inhibition was -5.63% (inactive).
Turning to `COc1cc(Nc2nc(NCc3nc4ccccc4[nH]3)c3ncn(C(C)C)c3n2)cc(OC)c1OC`, the inhibition is 47.9% (active).
As to `CCOC(=O)c1c(NC(=O)CSc2nnc(CNC(=O)c3cccs3)n2-c2ccccc2OC)sc2c1CCCCC2`, the inhibition is 11.5% (inactive).
Consider `c1cc(Nc2nc(Nc3ccc(N4CCOCC4)cc3)c3ncn(-c4ccsc4)c3n2)ccn1`, for which the inhibition is -4.11% (inactive).
As to `CC(C)(C)NC(=O)c1cccc(S(=O)(=O)N2CCN(c3ccc(F)cc3)CC2)c1`, the inhibition was 3.68% (inactive).
The figure for `COC(=O)c1sc(NC(=O)C2(C)CC2(Cl)Cl)c(C#N)c1C` (stereo not given) is 38.3% (active); for `Nc1nc(N)c2ncn(C3OC(CO)C(O)C3O)c2n1` (stereo not given) it is -3.32% (inactive).
The figure for `COc1ccc(CCNc2ncnc3nc(-c4ccc(C(N)=O)cc4)[nH]c23)cc1` is -4.01% (inactive); for `Cc1ccc(/C=N\NC(=O)c2cc(C(C)(C)C)[nH]n2)cc1` it is 45.2% (active); for `CCCOc1ccc(/C(O)=C2/C(=O)C(=O)N(CCN3CCOCC3)C2c2ccc(F)cc2)cc1C` (stereo not given) it is -9.41% (inactive).
In the case of `CCCOCCOC(=O)c1[nH]c2c(c1C)C(=O)CC(c1ccc(OC)cc1)C2` (stereo not given), the inhibition was -2.72% (inactive).
Take `Nc1nc(Nc2ccc(N3CCOCC3)cc2)cc(-c2ccc3[nH]ccc3c2)n1`: the inhibition is -4.34% (inactive).
Consider `CCOC(=O)c1[nH]ncc1CN1CCCC(N(C)CCc2ccccc2)C1` (stereo not given), for which the inhibition was -7.42% (inactive).
With `Cc1ccccc1CCNCc1ccc(C(=O)O)s1` the figure was -4.88% (inactive); with `COc1ccc(OCC(=O)c2ccc(F)cc2)c(C#N)c1`, -65.6% (inactive).
As to `COc1ccc(N2CCN(C(=O)COc3ccccc3OC)CC2)cc1`, the inhibition was 1.61% (inactive).
On to `NC(=O)C(C(N)=O)C1OC(=O)C(Cl)=C1Cl` (stereo not given), for which the inhibition is 0.04% (inactive).
For the molecule `Oc1ccc2ccccc2c1/C=N/Nc1nccnc1Cl`, the inhibition is -25.8% (inactive).
As to `Cc1cnc(Nc2ccc(N3CCOCC3)cc2)nc1NCc1cccc(C(F)(F)F)c1`, the inhibition is 67.6% (active).
The figure for `CC1=C(C(=O)Nc2ccc(Cl)cc2)C(c2cccc(Cl)c2)NC(=O)N1` (stereo not given) is 6.92% (inactive); for `Cc1ccc(CNC(=O)C(=O)N/N=C/c2ccccc2I)cc1` it is -10.4% (inactive).
Regarding `COc1ccc2nc(N3CCC(NCc4cccc(F)c4F)CC3)nc(C)c2c1`, the inhibition was 5.35% (inactive).
For `CN1CCN(c2ccc(-c3cc(NCCOc4ccccc4)nc(N)n3)cc2)CC1`, the inhibition is 23.1% (inactive).
Consider `CCNc1nc(C)cc(Nc2ccc(N3CCOCC3)cc2)n1`, for which the inhibition was 1.76% (inactive).
On to `CC(NC(=O)C(C)(C)C)c1ccc(Br)cc1` (stereo not given), for which the inhibition was 8.71% (inactive).
As to `CC1=CC2=NC(=O)/C(=C\c3cc(C)n(-c4cccc(C)c4C)c3C)C(=N)N2O1`, the inhibition was 9.28% (inactive).
Take `O=C(Nc1ccc(Cl)c(Cl)c1)c1ccc(C(=O)Nc2ccc(Cl)c(Cl)c2)cc1`: the inhibition was -3.3% (inactive).
Consider `COc1ccc(C[C@@H]2NC(=O)[C@@H]3C[C@H](NCc4cnn(-c5ccccc5F)c4)CN3C2=O)cc1`, for which the inhibition was 10.7% (inactive).
For `CCOc1cc(CN2CCC(C(=O)NCCc3ccccc3)CC2)ccc1O`, the inhibition was -8.29% (inactive).
For the molecule `COc1ccc2c(c1OC)C(=O)N(c1ncn[nH]1)C2`, the inhibition is 3.4% (inactive).
In the case of `CCC(CC)=NNC(=O)c1cc(C)nc2ccccc12`, the inhibition was 48.1% (active).
For the molecule `CC(C)N(C(=O)NCCC(=O)c1ccc(F)cc1)C(C)C`, the inhibition is -1.1% (inactive).
For `COc1cc(/C=N/NC(=O)CC(=O)NCC(C)C)ccc1O`, the inhibition was 8.56% (inactive).
Take `CN(C)c1cccc(Nc2nc(NCCN3CCOCC3)c3ncn(-c4ccccc4)c3n2)c1`: the inhibition was 3.8% (inactive).
With `COc1ccc(-c2cnnn2-c2ccc(-c3csc(N)n3)cc2)cc1` the figure was 9.88% (inactive); with `COCCNc1c(C(C)Cc2ccc3c(c2)OCO3)nc2cnccn12` (stereo not given), -1.93% (inactive).
On to `CCCCSc1nc2sc3c(c2c(=O)n1-c1ccc(OC)cc1)CCCC3`, for which the inhibition is -1.35% (inactive).
On to `COC(=O)/C=C1\Nc2ccccc2OC1=O`, for which the inhibition is -5.86% (inactive).
Consider `N#C/C=C(/CC(O)(c1nc2ccccc2s1)C(F)(F)F)N1CCCC1` (stereo not given), for which the inhibition is 2.12% (inactive).
As to `CC(=O)Nc1ccc(NC(=O)c2cc3nc(C)ccc3o2)cc1`, the inhibition was 6.06% (inactive).
`CCOc1ccc(C2C(C#N)=C(N)N(c3cccc([N+](=O)[O-])c3)C3=C2C(=O)CC(C)(C)C3)cc1` (stereo not given): the inhibition is -5.19% (inactive).
With `Cn1c(/C(C#N)=C\c2ccc(-c3ccc(S(N)(=O)=O)cc3)o2)nc2ccccc21`, the inhibition was 36.2% (active).
For the molecule `O=C(Nc1cccnc1Cl)c1cc2nc3c(c(C(F)(F)F)n2n1)CCc1ccccc1-3`, the inhibition is 5.92% (inactive).
On to `Cc1nc2scc(-c3cccs3)c2c(=O)n1N`, for which the inhibition is 4.54% (inactive).
Regarding `COC(=O)c1sc(NC(=O)c2ccncc2)c(C#N)c1C`, the inhibition was -4% (inactive).
As for `COc1ccc([N+](=O)[O-])cc1C1=N/C(=C/c2ccc(C(C)C)cc2)C(=O)O1`, the inhibition is 1.78% (inactive).
Regarding `Cc1[nH]c2ccccc2c1C(Nc1nccs1)c1ccccc1O` (stereo not given), the inhibition was 2.06% (inactive).
On to `COc1ccc(C(=O)N/N=C/c2c(O)ccc3ccccc23)cc1`, for which the inhibition was 58.3% (active).
For the molecule `Cc1ccc(NC(=O)/C(=C/c2ccc(Cl)cc2)NC(=O)c2ccco2)cc1`, the inhibition is -3.43% (inactive).
On to `COc1ccc(Nc2c(C#N)cnc3ccccc23)cc1Cl`, for which the inhibition is 49.7% (active).
As for `Oc1c(C(Nc2ccccn2)c2ccc(OC(F)F)cc2)ccc2cccnc12` (stereo not given), the inhibition is 70.2% (active).
The figure for `COc1cc(NC(=O)c2ccccc2)c(C(=O)O)cc1OC` is 7.96% (inactive); for `COc1cc(OC)c(OC)cc1/C=N/NC(=O)c1ccccn1` it is -43.7% (inactive); for `CC(C)NC(=O)Cn1nc2n(CC(=O)NC3CCCCC3C)c3ccccc3n2c1=O` (stereo not given) it is 1.58% (inactive).
With `COc1ccc(-c2cn3cc(C(=O)O)ccc3n2)cc1`, the inhibition is 15.8% (inactive).
In the case of `COc1cc(C2C(C(=O)OC3CCCCC3)=C(C)NC3=C2C(=O)CC(c2ccccc2)C3)cc(Cl)c1O` (stereo not given), the inhibition is -1.53% (inactive).
For the molecule `CCN(CC)c1ccc2cc(-c3nnc(Nc4cc(Cl)ccc4OC)s3)c(=O)oc2c1`, the inhibition was 5.73% (inactive).
With `O=C(Cn1cnc2ccccc21)N/N=C/c1ccc(Cl)c(Cl)c1`, the inhibition is 1.91% (inactive).
With `CCCCC(=O)NC(c1ccc(OC)cc1)c1cc([N+](=O)[O-])c2cccnc2c1O` (stereo not given), the inhibition was 7.56% (inactive).
Consider `Oc1c(CN2CCCC2)cc(COCc2ccccc2)c2cccnc12`, for which the inhibition was 63% (active).
For `COc1cccc(C=Nc2ccc(N)c(Cl)c2)c1O`, the inhibition was 6.6% (inactive).
As to `Nc1c(C(=O)c2ccc(Br)cc2)sc2nc3c(cc12)CCCC3`, the inhibition is -11.1% (inactive).
With `c1ccc2c(N3CCCCCC3)nc(CN3CCCCC3)nc2c1`, the inhibition was 3.64% (inactive).
With `COc1cc(NC(=O)CC(C)C)c(C(=O)O)cc1OC` the figure was 12.1% (inactive).
For the molecule `CCCCCCOC1OC(COC(C)=O)C(OC(C)=O)C(OC(C)=O)C1NC(C)=O` (stereo not given), the inhibition is 10.2% (inactive).
With `O=[N+]([O-])c1ccc(-c2csnn2)cc1`, the inhibition was -3.36% (inactive).
For the molecule `O=C(Nc1cccc(O)c1)c1cncc(Br)c1`, the inhibition is -19.1% (inactive).
With `CC(=O)Oc1ccc(C(=O)Nc2ccncc2)cc1` the figure was 1.93% (inactive); with `CCCCCCCCCc1ccc(OCCOCCOCCOCCOCCOCCOCCOCCOCCO)cc1`, 34.7% (active).

The term inhibition denotes the change of the read-out against control, counted positive when it falls.
